# Test results: PubChem BioAssay
# A number with no mark means an inactive call.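 The calls were made as follows: active = viability at or below 10% of carrier control in both of two separate runs; inconclusive = viability at or below 10% in only one of the two runs; inactive = the rest.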
# Assay: reduced viability of SK-BR-3 breast cancer cells – cell-based, 24 h, human, pilot screen (AID 572);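 also: compound exposure lasted between 18 and 24 h rather than exactly 24 h; 100% = carrier-treated control wells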
# Conditions: SK-BR-3 viability, CellTiter-Glo luminescence, at 10 µM, hits give low values
row,SMILES,viability
1,Cc1ccc(NC(=O)c2cc(-c3ccc(C)o3)nc3ccccc23)nc1,80%
2,CCc1cccc(NC(=O)Cn2cc3c(n2)CCCC3)c1,105%
3,CCN(CC)C(=O)C1CCCN(c2ncnc3c2cnn3-c2ccc(Cl)cc2)C1 (stereo not given),94.5%
4,Cc1cccc(NC(=O)CS(=O)(=O)c2cn(C)c3ccccc23)c1,98%
5,O=C(CN1C(=O)c2ccccc2S1(=O)=O)NCc1ccccc1Cl,90.5%
6,Cn1cnc2cc(NC(=O)c3ccc(Cl)cc3)ccc21,91.5%
7,COC(=O)c1cn(NC(=O)C2CCCO2)c(=O)c2ccccc12 (stereo not given),109%
8,O=C(c1ccc(Cl)s1)N1CCN(c2nc3ccccc3s2)CC1,84%
9,O=C(Nc1ccc(N2C(=O)C3C4C=CC(C4)C3C2=O)cc1)Nc1nncs1 (stereo not given),92%
10,CNC(=O)c1ccccc1NC(=O)c1c(O)c2c([nH]c1=O)CCCC2,112%
11,COc1ccccc1CNC(=O)CCn1c(=O)[nH]c2ccsc2c1=O,97.5%
12,Cc1ccc(-c2nc3cc(NC(=O)C(C)C)ccc3o2)cc1,87%
13,COc1ccccc1N1CCN(C(=O)c2cc(C3CC3)on2)CC1,84%
14,CCCCN(C(=O)c1ccc(Cl)cc1)C1CC2CCC(C1)N2C (stereo not given),87.5%
15,COc1ccc(OC)c2[nH]c(=O)c(CCNC(=O)C(C)C)cc12,109%
16,COc1ccccc1S(=O)(=O)Cc1ccc(C(=O)N2CCN(c3ccccn3)CC2)o1,101%
17,CCC(=O)c1cc(F)c(N2CCN(C(=O)c3ccco3)CC2)cc1C,82%
18,CC(C)Cc1nnc(NS(=O)(=O)c2ccc(Cl)cc2)s1,91.5%
19,COc1ccc(N2C(=O)CCC(C(=O)N3CCCCC3)C2c2ccc(OC)c(OC)c2)cc1 (stereo not given),100%
20,Cc1c(C#N)c2ccccc2n1CC(=O)N1CCc2ccccc2C1,102%

row,SMILES,viability
1,COCCCNC(=O)c1ccc(CS(=O)(=O)c2ccc(OC)cc2)o1,104%
2,CCCCSc1nc2c(cnn2-c2ccc(F)cc2)c(=O)[nH]1,93.5%
3,COc1ccc2[nH]c(C)c(CCN3C(=O)OC(C)(C)C3(C)O)c2c1 (stereo not given),100%
4,CCCCOCCCNC(=O)COc1ccccc1,103%
5,c1ccc(-c2cn3cccnc3n2)cc1,118%
6,CCCCn1c(SCC(=O)OCC)nc2c1c(=O)[nH]c(=O)n2C,100%
7,O=C(CCn1c(=O)oc2ccccc21)NCc1ccco1,106%
8,CN(C)C(=O)N1CCN(C(=O)c2ccco2)CC1,116%
9,CC(=O)C1=C(C)Nc2ncnn2C1c1cccc(OCc2ccccc2)c1 (stereo not given),102%
10,CC1Cc2nc(SCC(=O)N3CCCc4ccccc43)n(C)c(=O)c2S1 (stereo not given),97%
11,CCOC(=O)N1CCN(C(=O)c2ccc3nc4ccsc4c(=O)n3c2)CC1,97.5%
12,CC(C)(C)SCCNC(=O)CN1C(=O)c2ccccc2S1(=O)=O,97%
13,COc1cccc(-c2nnc(NC(C)=O)o2)c1,93.5%
14,CCCCc1cc(=O)oc2cc(OCC(=O)N(CC)CC)c(Cl)cc12,98%
15,CCOC(=O)CCc1c(C)nc2cc(-c3ccc(F)cc3)[nH]n2c1=O,97%
16,CN(Cc1ccccc1)S(=O)(=O)c1ccc(S(=O)(=O)N2CCN(CCC#N)CC2)cc1,91%
17,Cc1ccc(-n2c3c(cc(C(=O)NCCCN4CCOCC4)c2=O)C(=O)CC(C)(C)C3)cc1,109%
18,COc1cc2c(cc1OC)C(c1ccc(C)o1)CC(=O)N2 (stereo not given),81.5%
19,O=C(Nc1ccc2c(c1)OCO2)c1ccc(CN2CCOCC2)cc1,97.5%
20,CC1Cn2c(nnc2-c2ccc(F)cc2)S1 (stereo not given),112%
